Laboratory results taken from PubChem BioAssay AID1159580 (chemical genetic matrix, 2015).
Values joined by “and” are separate entries in the source; they are usually repeats but may differ in a detail not shown here. Identical values can stand only once. Screen size: about 5,500 compounds; about 2,000 (36%) were called active. Roughly 18% stayed inconclusive and do not appear here. No stated cut-off is given here; in the data, active means normalized growth mostly below about 0.91 (no sharp cut-off); inconclusive means no clear call, values can overlap the other calls; inactive means mostly above about 0.92. The list shows a part of the results.

Assay: chemical genetic growth profiling, strain panel (AID 1159580);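 further: tested at 20 µM; growth read once vehicle control cultures reached saturation at 30 °C; 1 = growth at the plate median or of vehicle wells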
Details: S. cerevisiae deletion strains, growth OD

Measured: normalized growth

CN1CCC(=C2c3ccccc3CC(=O)c3sccc32)CC1
inactive: locus YAL013W, strain DEP1, stronger effect = lower value 1.01 | locus YAL021C, strain ccr4, stronger effect = lower value 0.985 | locus YAL026C, strain drs2, stronger effect = lower value 0.981 | locus YAL030W, strain snc1, stronger effect = lower value 0.975 | locus YAL040C, strain CLN3, stronger effect = lower value 0.992 | locus YBL061C, strain skt5, stronger effect = lower value 0.981 | locus YBR009C, strain hhf1, stronger effect = lower value 1.02 | locus YBR021W, strain FUR4, stronger effect = lower value 1.01 | locus YBR023C, strain chs3, stronger effect = lower value 0.986 | locus YBR171W, strain sec66, stronger effect = lower value 0.964 | locus YBR229C, strain ROT2, stronger effect = lower value 0.999 | locus YBR231C, strain swc5, stronger effect = lower value 0.964 | locus YBR279W, strain paf1, stronger effect = lower value 0.994 | locus YCL011C, strain gbp2, stronger effect = lower value 0.989 | locus YCL016C, strain dcc1, stronger effect = lower value 1.04 | locus YCL029C, strain bik1, stronger effect = lower value 1.02 | locus YCL061C, strain MRC1 (second series), stronger effect = lower value 1 | locus YCL069W, strain vba3, stronger effect = lower value 0.983 | locus YCR088W, strain abp1, stronger effect = lower value 0.973 | locus YDL005C, strain med2, stronger effect = lower value 0.991 | locus YDL035C, strain GPR1, stronger effect = lower value 1.02 | locus YDL040C, strain nat1, stronger effect = lower value 0.984 | locus YDL074C, strain BRE1, stronger effect = lower value 1.02 | locus YDL101C, strain DUN1, stronger effect = lower value 1.02 | locus YDL134C, strain PPH21, stronger effect = lower value 1.01 | locus YDL185W, strain tfp1, stronger effect = lower value 1.01 | locus YDL192W, strain arf1, stronger effect = lower value 1.01 | locus YDR001C, strain nth1, stronger effect = lower value 0.957 | locus YDR069C, strain doa4, stronger effect = lower value 0.954 | locus YDR101C, strain arx1, stronger effect = lower value 1.01 | locus YDR137W, strain rgp1, stronger effect = lower value 0.974 | locus YDR150W, strain NUM1, stronger effect = lower value 1 | locus YDR159W, strain sac3, stronger effect = lower value 1.03 | locus YDR162C, strain NBP2, stronger effect = lower value 1.01 | locus YDR195W, strain ref2 0.895 | locus YDR297W, strain sur2, stronger effect = lower value 0.982 | locus YDR318W, strain mcm21, stronger effect = lower value 1.02 | locus YDR334W, strain swr1, stronger effect = lower value 0.928 | locus YDR335W, strain msn5, stronger effect = lower value 0.977 | locus YDR363W, strain ESC2, stronger effect = lower value 0.985 | locus YDR388W, stronger effect = lower value 1.01 | locus YDR392W, strain spt3, stronger effect = lower value 1.04 | locus YDR502C, strain sam2, stronger effect = lower value 1.01 | locus YEL003W, strain gim4, stronger effect = lower value 0.986 | locus YEL037C, strain rad23, stronger effect = lower value 0.99 | locus YEL061C, strain CIN8 (second series), stronger effect = lower value 0.966 | locus YEL061C, strain CIN8, stronger effect = lower value 1.01 | locus YER002W, strain NOP16, stronger effect = lower value 0.993 | locus YER015W, strain faa2, stronger effect = lower value 1.01 | locus YER016W, strain bim1, stronger effect = lower value 1 | locus YER110C, stronger effect = lower value 1.01 | locus YER111C, strain swi4, stronger effect = lower value 0.972 | locus YER155C, strain BEM2 (second series), stronger effect = lower value 0.927 | locus YER155C, strain BEM2, stronger effect = lower value 1 | locus YER167W, strain BCK2, stronger effect = lower value 1 | locus YFR010W, strain ubp6, stronger effect = lower value 0.958 | locus YGL078C, strain dbp3, stronger effect = lower value 1.01 | locus YGL086W, strain mad1, stronger effect = lower value 0.994 | locus YGL167C, strain pmr1, stronger effect = lower value 0.964 | locus YGL173C, strain kem1, stronger effect = lower value 0.984 | locus YGL227W, strain vid30, stronger effect = lower value 0.984 | locus YGL240W, strain doc1, stronger effect = lower value 0.957 | locus YGL248W, strain PDE1, stronger effect = lower value 1.01 | locus YGL253W, strain hxk2, stronger effect = lower value 1 | locus YGR078C, strain PAC10, stronger effect = lower value 1.01 | locus YGR135W, strain pre9, stronger effect = lower value 1 | locus YGR229C, strain SMI1, stronger effect = lower value 0.999 and 0.99 | locus YGR252W, strain gcn5, stronger effect = lower value 0.962 | locus YHR013C, strain ard1, stronger effect = lower value 0.971 | locus YHR027C, strain rpn1, stronger effect = lower value 0.992 | locus YHR030C, strain SLT2, stronger effect = lower value 1.01 and 1.04 | locus YHR079C, strain IRE1 (second series), stronger effect = lower value 1.02 | locus YHR079C, strain IRE1, stronger effect = lower value 1.03 | locus YHR094C, strain hxt1, stronger effect = lower value 1.01 | locus YHR129C, strain ARP1, stronger effect = lower value 1 | locus YHR142W, strain chs7, stronger effect = lower value 0.99 | locus YHR200W, strain rpn10, stronger effect = lower value 1.02 | locus YIL066C, strain RNR3, stronger effect = lower value 1.01 | locus YIL073C, strain SPO22, stronger effect = lower value 1.06 | locus YIL125W, strain kgd1, stronger effect = lower value 0.998 | locus YIR030C, strain dcg1, stronger effect = lower value 1.01 | locus YJL092W, strain hpr5, stronger effect = lower value 0.977 | locus YJL095W, strain BCK1 (second series), stronger effect = lower value 0.973 | locus YJL095W, strain BCK1, stronger effect = lower value 1.02 | locus YJL115W, strain asf1, stronger effect = lower value 0.953 | locus YJL129C, strain trk1, stronger effect = lower value 0.969 | locus YJL134W, strain LCB3, stronger effect = lower value 1.01 | locus YJL154C, strain vps35, stronger effect = lower value 0.968 | locus YJL164C, strain tpk1, stronger effect = lower value 1.02 | locus YJL166W, strain qcr8, stronger effect = lower value 0.95 | locus YJL168C, strain set2, stronger effect = lower value 1.01 | locus YJL187C, strain SWE1 (second series), stronger effect = lower value 1.02 | locus YJR043C, strain POL32, stronger effect = lower value 1.02 | locus YJR066W, strain TOR1, stronger effect = lower value 0.989 | locus YJR075W, strain HOC1, stronger effect = lower value 1.01
